Test results from PubChem BioAssay (NCI).
“And” between values parts separate entries of the source, which are not always exact repeats. Equal values may be shown once. About 83,000 compounds went through this panel and 20% of them were active in at least one assay; those are over-represented in the sample as a whole.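 In brief: 96-well plates, 48 h treatment, single concentration, percent growth endpoint.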 The source made the active and inactive calls. How the source made its calls: active means growth percent below 10; inactive means the rest.

Experiments:
Assay in all cases: NCI-60 one-dose screen, 48 h (100 = growth as untreated, 0 = no growth, -100 = all killed)
Details in all cases: 10 µM unless noted
[1] = test system: T-47D breast
[2] = test system: BT-549 breast
[3] = test system: MDA-MB-435 melanoma
[4] = test system: SW-620 colon
[5] = test system: MCF7 breast
[6] = test system: HCT-116 colon
[7] = test system: HCC-2998 colon
[8] = test system: KM12 colon

Measured: growth

Clc1ccc(/C=N\N2CCCCCC2)cc1
inactive: [1] 108% and 97.4% | [2] 105% and 90.4% | [3] 86.8% and 96.3% | [4] 101% and 110% | [5] 98.8% and 96.2% | [6] 103% and 104% | [7] 97.4% | [8] 107%

CN(C)C1CCN(C(=O)c2ccc(NC(=O)Nc3ccc(-c4nc(N5CCOCC5)c5cccn5n4)cc3)cc2)CC1
active: [1] -36% | [2] -7.28% | [3] 1.97% | [4] 9.03% | [5] -4.03% | [6] 5.84% | [7] 3.23% | [8] 5.54%

O=C([C@H]1C[C@H]1c1ccc(S(F)(F)(F)(F)F)cc1)N1CCN(c2cc(Cl)ccc2C(F)(F)F)CC1
inactive: [1] 74.9% | [2] 106% | [3] 102% | [4] 95.9% | [5] 89.6% | [6] 60.2% | [7] 96.9% | [8] 82.5%

CCOC(=O)c1cnn(-c2ccc(S(N)(=O)=O)cc2)c1N
inactive: [1] 103% | [2] 96% | [3] 109% | [4] 110% | [5] 95.2% | [6] 94.4% | [7] 115% | [8] 122%

COc1ccc(-c2csc(NC(=O)CN3CCN(CCO)CC3)n2)cc1NS(=O)(=O)c1cccc2c(N(C)C)cccc12
inactive: [1] 72% | [2] 82.1% | [3] 57.3% | [4] 84.1% | [5] 59.6% | [6] 73.5% | [7] 73.2% | [8] 77.2%

CCCCCCCCCCCCCCCCCCOc1cccc(CC(=O)OCC[N+](CC)(CC)CC)c1
inactive: [1] 52.7% | [2] 86.9% | [3] 82.1% | [4] 78.6% | [5] 32.7% | [6] 51.7% | [7] 56.1% | [8] 83.3%
